# CDC25B CDK2 inh = human CDC25B-CDK2/CyclinA binding inhibition | actives 0.72% (n = 94,000) | z-score (concentration not given with the values) | AID 1259370 | HTRF CDC25B-CDK2/CyclinA binding, anti-His/anti-Flag; hits give high values; in the data active means z-score above about 3.2
# TAR Tat displ = HIV-1 TAR-Tat binding disruption. HIV-1 TAR RNA, Tat peptide displacement FRET; hits give high values. z-score (concentration not given with the values). actives 0.6% (n = 100,000). AID 1259389; active means z-score of 3 or more in at least 2 runs
# Numbers without * were called inactive; . = no result shown. The list is not random: actives were taken first. Their share in the collection is about 0.93%.
SMILES,CDC25B CDK2 inh,TAR Tat displ
Cc1c(C(=O)N2CCCC2)oc2c1-c1nn(CC(=O)NCCCN3C(C)CCCC3C)cc1CC2 (stereo unspecified),.,1.9
CCOC(=O)C1CCN(c2cc(NCCCC(=O)O)c3c4c(onc24)-c2ccccc2C3=O)CC1,14*,24*
CCOC(=O)c1nn(-c2ccc(OC)cc2)c(=O)c2c(NC(=O)C3CCCC3)scc12,-1.4,.
Cc1cc2c(cc3n2CC(C)(C(=O)NC2CCCCC2)N(C(C)C)C3=O)o1 (stereo unspecified),.,7.2*
Fc1ccc(CNc2c3c(nc4ccccc24)CCCC3)cc1,0.29,0.23
COc1ccc(Br)cc1C1CC(=O)N2CN(c3ccccc3F)CSC2=C1C#N (stereo unspecified),0.3,0.18
COc1ccc(-c2nnc3[nH]c(=O)n(C)c(=O)c3n2)cc1OC,-2.7,8.2*
CCOC(=O)c1c(N)n(CCc2ccccc2)c2nc3ccccc3nc12,0.32,0.65
O=C1c2ccccc2-c2onc3c(N4CCN(CCO)CC4)cc(NCc4ccco4)c1c23,0.21,-5.5
COc1ccc(-c2cc(N)n(S(=O)(=O)c3ccc(C(C)(C)C)cc3)n2)cc1OC,-1.1,0.23
CC(=O)C1C(c2ccc(C)cc2)NC(=O)NC1(O)C(F)(F)F (stereo unspecified),-2.8,.
CC(C)N(C(=O)CSc1nc2ccccc2[nH]1)C(C)C,0.32,1.9
N/C(=N\O)c1c(-c2ccccc2)cc(-c2ccc(F)cc2)[nH]c1=O,11*,.
O=C1c2ccccc2-c2onc3c(N4CCOCC4)cc(NC4CCCCC4)c1c23,-0.89,0.24
O=C(CCc1nc2sc3c(c2c(=O)[nH]1)CCCCC3)NC1CCCC1,.,18*
O=C(NCC(c1ccco1)S(=O)(=O)c1ccc(Cl)cc1)C(=O)NC1CCCCC1 (stereo unspecified),.,1.1
COc1ccc(NC(=O)CSc2nc(-c3cccs3)nc3cc(=O)[nH]n23)cc1,.,14*
Oc1cccc(-c2nc(-c3cccs3)c(-c3cccs3)[nH]2)c1,19*,-3.2
O=C(Nc1ccccc1SCc1cc(=O)n2c(-c3ccccc3)csc2n1)c1ccco1,.,8.4*
O=C(Nc1cccnc1)c1nn(-c2ccc(Cl)cc2)ccc1=O,-1.1,0.08
O=C(c1ccco1)N(c1cc2sc(=O)oc2c2ccccc12)S(=O)(=O)c1ccccc1,19*,1.2
CCOC(=O)c1sc2nc(C)nc(Oc3ccc(OCC)cc3)c2c1C,.,-0.13
COc1cccc(C2CC(=O)N3CN(C4CCCCC4)CSC3=C2C#N)c1OC (stereo unspecified),6.2*,-0.67
Cn1c(=O)c(=O)n(C)c2cc(S(=O)(=O)CCC(=O)N3CCc4ccccc4C3)ccc21,-1.6,4.1*
CCCNC(=O)C1CCN(c2nn3c(=O)cc(CCC)nc3s2)CC1,0.29,1
SMILES,CDC25B CDK2 inh,TAR Tat displ
Cc1cccc(Cn2cc3c(=O)[nH]nc-3c3cc(F)ccc32)c1,1.1,1.6
CCCCn1c(C)c(C)c2c1ncn1nc(-c3cccc(C)c3)nc21,-0.55,1.9
c1csc(-c2nc(-c3cccs3)c(-c3cccs3)[nH]2)c1,19*,-0.71
Nc1cccc(N2CCn3c(nc4ccccc43)C2)c1,7.4*,-3.4
O=C1c2cccc3c(SCCO)ccc(c23)C(=O)N1CCc1ccccn1,7.8*,.
O=C(CSc1nc2ccccc2c(=O)[nH]1)NC1CCCC1,.,3.2
COc1cccc2c1c(NC(=O)c1cc(C)oc1C)nn2C,-1.1,.
CCOC(=O)C1=C(C(=O)OCC)SC(=C2C(=S)C(C)(C)Nc3cc(C)ccc32)S1,17*,-0.02
Cc1ccc([C@@H]2Nc3c(F)cccc3[C@@H]3C=CC[C@@H]32)cc1,-1.8,.
Cc1cc(C)cc(NS(=O)(=O)c2ccc3c4c2CC(=O)N4CC(C)S3)c1 (stereo unspecified),.,0.61
O=c1cc(O)c2sc3nc(-c4ccncc4)ccc3c2[nH]1,2.5,15*
NC(=O)CSc1nc2ccc(NC(=O)c3cccs3)cc2s1,-0.63,0.13
CCCN(CCC)C(=O)CCS(=O)(=O)c1cc2c(cc1Cl)NC(=O)CO2,.,0.83
COc1ccc(C2CC(=O)N3CN(c4ccc(F)cc4)CSC3=C2C#N)c(OC)c1 (stereo unspecified),4.4*,-2.1
CC1CCN(C(=O)CCc2nc3sc4c(c3c(=O)[nH]2)CCCC4)CC1,.,0.18
Cc1cccc(C2C(C#N)=C3N=C(N)c4ccccc4N3C3=C2C(=O)CCC3)c1 (stereo unspecified),-1.6,1
N#CC1=C2SCN(CCc3ccccc3)CN2C(=O)CC1c1ccc(F)cc1 (stereo unspecified),-0.26,1.1
O=C1c2ccccc2-c2onc3c(N4CCOCC4)cc(NCCO)c1c23,0.79,-4.5
O=C(Nc1ccc2oc(-c3ccccc3)nc2c1)c1nc(-n2cnnc2)ccc1Br,.,2.5
N#CC1=C2SCN(c3ccc(Br)cc3)CN2C(=O)CC1c1cccs1 (stereo unspecified),0.05,2.7
O=C(CCc1nc2sc3c(c2c(=O)[nH]1)CCCCC3)N1CCC(Cc2ccccc2)CC1,.,4.3*
CC(C)Nc1cc(N2CCN(CCO)CC2)c2noc3c2c1C(=O)c1ccccc1-3,0.08,9.5*
CCc1ccc(NC(=O)CSc2nc(-c3ccc4c(c3)OCO4)nc3cc(=O)[nH]n23)cc1,.,7.4
CN1CCN(c2cc(Nc3ccc4c(c3)OCCO4)c3c4c(onc24)-c2ccccc2C3=O)CC1,11*,-7
c1ccc2c(c1)nnn2Cc1nnc2sc(-c3ccc4c(c3)OCO4)nn12,-1.9,0.09
SMILES,CDC25B CDK2 inh,TAR Tat displ
COc1cc(OC)cc(C(=O)Nc2c(C)nc3sccn3c2=O)c1,.,1.9
CC(C)Cc1nc(NCc2ccccc2)c(C#N)c2c1COC(C)(C)C2,-3.4,-0.79
CCN(Cc1ccccc1)S(=O)(=O)c1cc(-c2ccc(=O)[nH]n2)ccc1Cl,.,1.7
CCC(C(=O)Nc1cccc(Cl)c1)n1nc(C)c2sc3ccccc3c2c1=O (stereo unspecified),0.04,13*
N#CC1=C2SCN(Cc3ccco3)CN2C(=O)CC1c1ccc(F)cc1 (stereo unspecified),6*,-1.5
Cc1cc2c3c([nH]c2cc1S(=O)(=O)Nc1cccnc1)CCCC3=O,.,7.6*
Nc1cccc(N2CCn3c(nc4cc(Cl)ccc43)C2)c1,-0.91,-5.1
O=C(CSc1nnnn1-c1ccccc1)Nc1nc2c(s1)CCCC2,-1.9,.
C/C(CC(C)(C)Nc1ccccc1)=N\O,14*,.
O=C(Nc1cccc2cccnc12)C(=O)Nc1cccc2cccnc12,-2,.
O=C(CSc1nccn(-c2cccc(F)c2)c1=O)c1ccccc1,.,-0.15
O=C(Oc1ccc(C(F)(F)F)cc1[N+](=O)[O-])c1ccccc1,-1.2,.
CC1(C)CC[C@]2(C(=O)O)CC[C@]3(C)C(=CC[C@@H]4[C@@]5(C)CC[C@H](O)C(C)(C)[C@@H]5CC[C@]43C)[C@@H]2C1,.,3.4
